This is a sample that favours compounds with a hit; in the whole collection about 19% have one here.
ELG1 DNA repair: inhibitors of ELG1-dependent DNA repair in HEK293T cells; 330,000 tested, 2.3% active; Potency, µM (top dose mostly 46.1 µM), usual class: inhibitors; AID 504467; HEK293T ELG1-luciferase reporter, luminescence, 16 h; DNA damage induced by 5-fluorouridine; further: nearly all actives have a fitted effect of over 55% in size
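Step one: seed 2,000 cells per well. Step two: pin-transfer compound or DMSO alongside 5-fluorouridine. Step three: incubate 16 hr, 37 °C, 5% CO2. Step four: add ONE-Glo, wait 30 min, read luminescence.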
DT40 TDP1 CPT: growth inhibition of DT40 Tdp1-/-;hTDP1 cells with camptothecin (screen for TDP1 inhibitors). chicken DT40 Tdp1-/-;hTDP1 cells + 20 nM CPT, ATP luminescence, 48 h. Potency, µM (highest dose often 46.2 µM), most hits filed as inhibitors. 420,000 tested, 12% active; further: nearly all actives have a fitted effect of over 55% in size
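Chicken DT40 Tdp1-/- cells complemented with human TDP1, 400 cells/well, exposed to compounds plus 20 nM camptothecin for at least 48 h at 37 C; viability read as ATP content by CellTiter-Glo luminescence.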
HT1080 IDH1KD tx: HT-1080 IDH1 knockdown cell toxicity (counter line); HT-1080 IDH1 knockdown viability, ATP luminescence, 48 h; Potency, µM (series often up to 46.1 µM), actives largely listed as cytotoxic; 360,000 tested, 2% active
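Viability of IDH1-knockdown HT-1080 fibrosarcoma cells was assessed by CellTiter-Glo after 48 h at 37 °C with titrated compound; concentration-effect curves were classified by fit quality and response size.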
HT1080NT lethal: kills 2HG-producing HT-1080-NT fibrosarcoma cells. HT-1080-NT fibrosarcoma viability, CellTiter-Glo ATP luminescence, 48 h. AID 686970. 360,000 tested, 1.6% active. Potency, µM (series often up to 46.1 µM), usual class: cytotoxic;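 further: NT is the 2HG producing partner of a matched IDH1 knockdown line; nearly all actives have a fitted effect of over 55% in size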
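Read-out is CellTiter-Glo luminescence after 10 minutes at room temperature, following 48 hours' compound treatment of HT-1080-NT cells (750 cells/well, RPMI, 5% FBS, 37 degrees C).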
IL1B secr inh: blocks inflammasome-driven IL-1 beta release; activity change, % at 57.5 µM; 360,000 tested, 4.7% active; AID 743279; THP-1 LPS/ATP IL-1B secretion, AlphaLISA, 16 h; hits give low values; in the data active means activity change below about -50%; inconclusive means mostly about -30% to -49%
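Secreted IL-1B measured by AlphaLISA bead assay after 16 h compound exposure of THP-1 cells; compounds (final up to 57.5 uM) added 1 h before LPS (250 ng/mL) and ATP (1.25 mM) stimulation; lower signal means less secretion.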
DT40 TDP1 no CPT: qHTS for Inhibitors of human tyrosyl-DNA phosphodiesterase 1 (TDP1): qHTS in cells in absence of CPT; DT40 Tdp1-/- hTDP1 cells, no CPT, ATP luminescence, 48 h; Potency, µM (doses to about 46.2 µM), most hits filed as inhibitors; 420,000 tested, 15% active; AID 686978, 2013; further: nearly all actives have a fitted effect of over 55% in size
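Luminescent ATP content (CellTiter-Glo) served as the growth readout. Knockout chicken DT40 cells expressing human TDP1 were exposed to compounds without camptothecin for a minimum 48 hr at 37 °C.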
Large screens that a line does not name were inactive. Unless noted, the call rests on the fitted dose curve; in most records, active means well fitted curve in the direction sought with a large enough effect; inconclusive means small, poorly fitted or top-dose-only effect, or another doubt; inactive means no such curve, though single readings can be large; an effect the other way counts as inactive or inconclusive.

CNc1nc(-c2ccccc2)c2sccc2n1	DT40 TDP1 CPT inconclusive, DT40 TDP1 no CPT inconclusive (no result: ELG1 DNA repair)
CCOC(=O)c1c(C)[nH]c(C)c1C(=O)COC(=O)CCc1ccccc1	ELG1 DNA repair inconclusive
O=C(c1cnccn1)N1CCC2(CC1)CCN(C(c1ccccc1)c1ccccc1)CC2	DT40 TDP1 no CPT inconclusive (no result: ELG1 DNA repair, HT1080 IDH1KD tx, HT1080NT lethal, IL1B secr inh)
COc1cc(OC)cc(-c2nc3nc(C)c(CCC(=O)Nc4cc(F)ccc4F)c(C)n3n2)c1	DT40 TDP1 CPT inconclusive, DT40 TDP1 no CPT 8.2µM (no result: ELG1 DNA repair, HT1080 IDH1KD tx, HT1080NT lethal, IL1B secr inh)
O=[N+]([O-])c1cccc2ccc(/C=C/c3ccc(Cl)cc3)nc12	ELG1 DNA repair inconclusive
CCC(=O)N1CCN(c2ccccc2NC(=O)COc2cccc(C)c2)CC1	ELG1 DNA repair inconclusive, DT40 TDP1 CPT inconclusive
CC(C)(C)C(=O)N1CCN(c2ccc3c(c2)C2CC3CCN2C(=O)OCc2ccccc2)CC1 (stereo not given)	DT40 TDP1 CPT inconclusive, DT40 TDP1 no CPT inconclusive (no result: ELG1 DNA repair)
COc1ccc(S(=O)(=O)/N=C2\C=C(Nc3ccc(O)cc3)C(=O)c3ccccc32)cc1	ELG1 DNA repair 5.8µM, DT40 TDP1 CPT 0.82µM, HT1080 IDH1KD tx 2.1µM, HT1080NT lethal 1.8µM, IL1B secr inh -96, DT40 TDP1 no CPT 1.5µM
CC(C)(C)C1CCc2c(sc3ncn(N)c(=N)c23)C1 (stereo not given)	ELG1 DNA repair inconclusive, DT40 TDP1 CPT 16µM, HT1080 IDH1KD tx inconclusive, IL1B secr inh -75, DT40 TDP1 no CPT 6.5µM
Cc1ccc(C(=O)N2CCN(c3ccc(NC(=O)COc4ccccc4C)cc3)CC2)cc1	ELG1 DNA repair inconclusive, DT40 TDP1 CPT 4.1µM, IL1B secr inh -64, DT40 TDP1 no CPT 5.2µM
C/C(=N\N=C(N)N)c1cccc(Cl)c1	DT40 TDP1 CPT 16µM, HT1080 IDH1KD tx inconclusive, HT1080NT lethal inconclusive, IL1B secr inh -57, DT40 TDP1 no CPT 8.2µM
O=C(Oc1oc(-c2ccco2)nc1C=Nc1ccc(Cl)cc1)c1ccco1	ELG1 DNA repair inconclusive, DT40 TDP1 CPT 10µM, DT40 TDP1 no CPT 9.2µM
CCC(=O)c1ccc(OCC(=O)Nc2ccccc2N2CCCCC2)cc1	DT40 TDP1 CPT 2.59µM, DT40 TDP1 no CPT 2.91µM
CC(C)C(NC(=O)c1ccc(C(C)(C)C)cc1)C(=O)NCC(c1ccccc1)N(C)C (stereo not given)	DT40 TDP1 CPT inconclusive, DT40 TDP1 no CPT 20.6µM
O=C(c1ccc2c(c1)OCO2)C1CCCN(Cc2cccn2-c2cccnc2)C1 (stereo not given)	DT40 TDP1 CPT 23µM, IL1B secr inh inconclusive, DT40 TDP1 no CPT 15µM
CC(C)CN(CC(C)C)CC(O)COc1ccccc1Br (stereo not given)	DT40 TDP1 CPT inconclusive, HT1080 IDH1KD tx inconclusive, HT1080NT lethal inconclusive, DT40 TDP1 no CPT 15µM
CC1(O)CC(c2ccc(Cl)cc2)=NN1C(=O)c1ccc(Cl)cc1 (stereo not given)	DT40 TDP1 CPT 10.3µM, DT40 TDP1 no CPT 16.4µM
COc1cccc(C(=O)NCCN2CCC(n3c(=O)[nH]c4ccccc43)CC2)c1	none (no result: ELG1 DNA repair, IL1B secr inh)
CCn1nnnc1SCC(=O)N(C)C1CCS(=O)(=O)C1 (stereo not given)	none
O=C(O)c1ccc[nH]c1=S	none
CCc1ccc(C(=O)NNc2ccc(F)cc2)cc1	HT1080 IDH1KD tx inconclusive, HT1080NT lethal inconclusive, DT40 TDP1 no CPT inconclusive
COc1ccc(NC(=O)C2CCN(c3nc4ccccc4[nH]3)CC2)cc1OC	none (no result: ELG1 DNA repair, HT1080 IDH1KD tx, HT1080NT lethal, IL1B secr inh)
CCC(C)NCCOCCSc1ccc(Cl)cc1 (stereo not given)	DT40 TDP1 CPT inconclusive, IL1B secr inh -52.1, DT40 TDP1 no CPT inconclusive
CCOc1ccc(CC2NCCc3cc(OCC)c(OCC)cc32)cc1OCC (stereo not given)	ELG1 DNA repair 15µM, DT40 TDP1 CPT 3.7µM, DT40 TDP1 no CPT 4.1µM
Cc1ccc(C(=O)NCC(=O)N/N=C/c2sccc2C)cc1[N+](=O)[O-]	DT40 TDP1 CPT inconclusive, DT40 TDP1 no CPT inconclusive
COc1cc(/C=C/C(=O)OCC(=O)Nc2ccc(C)c(S(=O)(=O)N3CCCCC3)c2)ccc1O	ELG1 DNA repair inconclusive, DT40 TDP1 CPT inconclusive, HT1080NT lethal inconclusive, DT40 TDP1 no CPT 26µM

Assay outcomes from PubChem BioAssay.
